Consider 40 compounds from PubChem BioAssay (Tox21).

Results filed as inconclusive are left out. Values without a mark were called inactive. Calls follow the shape of the dose curve; as a rule, active = well fitted cell-killing curve with a large enough effect in the repeat runs; inconclusive = weak or mixed curves, or effect the other way; inactive = no such curve, though single readings can be large or run the other way.
% is scaled to controls: 0 for no effect and ±100 for the full control effect.

This experiment is described as follows: qHTS assay to identify small molecule antagonists of the retinoid-related orphan receptor gamma (ROR-gamma) signaling pathway - cell viability counter screen (AID 1159520). Also: nearly all actives have a fitted effect of over 50% in size. The conditions noted are these: Tet-on RORgamma CHO cells viability, ATP luminescence, 16 h; series mostly up to 92.4 µM; activity, negative = cytotoxicity: at the top concentration. An excerpt:
U.S. Tox21 Program National Center for Advancing Translational Sciences [NCATS] NIH Chemical Genomics Center [NCGC] U.S. Environmental Protection Agency [EPA] National Institutes of Environmental Health Sciences [NIEHS] National Toxicology Program [NTP] U.S. Food and Drug Administration [FDA] Tox21 Assay Overview: Nuclear steroid hormone receptors are involved in many biological processes including inflammatory responses, cell proliferation, and apoptosis. Environmental factors or compounds disrupting these nuclear receptor pathways and gene expression may promote susceptibility to immunotoxicants and autoimmune diseases. One important group of these expression factors are the retinoid-related orphan receptors. To assess compounds that may interfere with the retinoid-related orphan receptor gamma (ROR-gamma) transcription factor, a cell-based luciferase assay was used. The CHO cell-based assay utilizes a TET-inducible ROR expression factor and ROR response element-LUC reporter gene. Reporter gene activity was induced using Doxycycline Hyclate and measured after 16 hr incubation. Tet-on ROR gamma CHO cells were used to screen against the Tox21 10K compound library for cytotoxicity by measuring the viability of the cells based on the quantitation of the ATP.
Tox21 Assay Protocol Summary: Tet-on ROR gamma CHO cells were dispensed at 1,000 cells in 4 uL of culture medium per well into white wall/solid bottom 1536-well plates using a Multidrop Combi (Thermo Scientific, Waltham, MA) dispenser. Following incubation at 37 C and 5% CO2 for 4 hr, 23 nL of compounds dissolved in DMSO, positive controls or DMSO only were transferred by a Pintool station (Kalypsys, San Diego, CA) and after 2 hr incubation at 37 C, one ul of 1 uM (final concentration) of Doxycycline Hyclate was added to all the wells by using a Flying Reagent Dispenser (FRD) (Aurora Discovery, San Diego, CA). After 16 hr incubation at 37 C and 5% CO2, 5 uL of CellTiter-Glo reagent (Promega Corporation, Madison, WI) was added to each assay plate using FRD. After 30 min incubation at room temperature, luminescence was quantified on a ViewLux plate reader (Perkin Elmer, Waltham, MA).
Background: qHTS replaces the single test concentration by a dilution series.
On to `CCOC(=O)C(Br)c1ccccc1` (stereo not given), for which the “activity, negative = cytotoxicity” value was 0.0992%.
As for `C=Cc1ccccc1`, the figure is -2.19%; as for `CO[C@@]1(NC(=O)CSCC#N)C(=O)N2C(C(=O)O)=C(CSc3nnnn3C)CS[C@@H]21`, 1.02% [at 42.5 µM]; as for `C=CCCCCCCCCO`, -11.2%.
Under `Cc1cc2nc(N)sc2cc1C` stands -15.3%.
Under `O=C(O)[C@@H]1CSCN1` stands 0.551% [at 42.5 µM]; under `CS(=O)(=O)c1ccc([C@@H](O)[C@@H](CF)NC(=O)C(Cl)Cl)cc1`, -1.23% [at 42.5 µM]; under `C=CC(C)(O)CC/C=C(\C)CCC=C(C)C` (stereo not given), 0.572%.
In the case of `CCc1cc(Cl)c(OC)c(C(=O)NC[C@@H]2CCCN2CC)c1O`, the “activity, negative = cytotoxicity” value is -0.938% [at 42.5 µM].
On to `CC1=NN(c2cc(Cl)c(S(=O)(=O)O)cc2Cl)C(=O)C1N=Nc1ccc(S(=O)(=O)O)cc1` (stereo not given), for which the “activity, negative = cytotoxicity” value is 0.577%.
Under `C1CCOC1` stands -9.19%; under `NC/C=C/C(=O)O`, 5.91% [at 42.5 µM]; under `CC(C)c1ccccc1`, 1.04%.
Under `CCCCCCOc1ccc(N)cc1` stands -0.957%; under `Cc1ccc(C=O)s1`, 3.51%.
Turning to `CC(C)=CCCC(C)CCOC=O` (stereo not given), the “activity, negative = cytotoxicity” value is -0.501%.
For the compound `CC1CN(c2ccccc2)NC1=O` (stereo not given), the “activity, negative = cytotoxicity” value was 6.51%.
As for `CCOC(=O)CS`, the figure is -12.6%; as for `CCCCNc1cc(C(=O)O)cc(S(N)(=O)=O)c1Oc1ccccc1`, 2.32% [at 42.5 µM]; as for `NC(=O)Cc1cccc(C(=O)c2ccccc2)c1N`, 3.65% [at 42.5 µM].
Regarding `O=[N+]([O-])c1nccn1CO[C@@H](CO)[C@H](O)CO`, the “activity, negative = cytotoxicity” value is 4.17% [at 42.5 µM].
Under `Cc1c(C(=O)NCCO)[n+](=O)c2ccccc2n1[O-]` stands 3.08% [at 42.5 µM]; under `CCOC(=O)C1CC(=O)C(=C(O)C2CC2)C(=O)C1` (stereo not given), 7.36%; under `CC(=O)Nc1ccc(C)c(Cl)c1`, 1.68%.
Under `Cc1ccccc1C(=O)Nc1ccc(C(=O)N2CCCC(O)c3cc(Cl)ccc32)c(C)c1` (stereo not given) stands -8.7% [at 42.5 µM].
In the case of `COC(=O)N[C@H](C(=O)N[C@@H](Cc1ccccc1)[C@@H](O)CN(Cc1ccc(-c2ccccn2)cc1)NC(=O)[C@@H](NC(=O)OC)C(C)(C)C)C(C)(C)C`, the “activity, negative = cytotoxicity” value was 5.54% [at 42.5 µM].
Turning to `CCOc1ccc2nc(N)sc2c1`, the “activity, negative = cytotoxicity” value was -20.6%.
Under `CC1=C2[C@H](/C=C(\C)C(=O)O)CC[C@@H](C)[C@H]2CC1` stands 11.5%.
As for `CCCCNc1ccc(C(=O)OCCN(CC)CC)cc1`, the “activity, negative = cytotoxicity” value is 3.9% [at 42.5 µM].
Under `CCCOc1ccc2c(c1)CC[C@@H]1[C@@H]2CC[C@]2(C)C(OC)CC[C@@H]12` (stereo not given in full) stands -11% [at 42.5 µM]; under `CCN(CCCc1ccccc1)CCCc1ccccc1`, -5.04% [at 42.5 µM]; under `CC1(C)O[C@@H]2C[C@H]3[C@@H]4CCC5=CC(=O)CC[C@]5(C)[C@@]4(F)[C@@H](O)C[C@]3(C)[C@]2(C(=O)CCl)O1`, 5.08% [at 42.5 µM].
Under `CN1CCN(c2c(F)cc3c(=O)c(C(=O)O)cn4c3c2SCC4)CC1` stands 1.25% [at 42.5 µM]; under `C=CCc1cc(OC)c(O)c(C(=O)NCCO)c1`, -3.56% [at 42.5 µM]; under `CCN(CC)CCNC(=O)COc1ccc(Cl)cc1`, 0.579% [at 42.5 µM].
Under `CN(C)CC[C@@H](c1ccc(Cl)cc1)c1ccccn1` stands 0.111% [at 42.5 µM]; under `CCN(CC)CC1CCCCN1CC(=O)N1c2ccccc2C(=O)Nc2cccnc21` (stereo not given), 5.61% [at 42.5 µM]; under `Nc1ccc(Oc2ccc(N)c(N)c2)cc1`, 2.2%.
With `CN1CCN(C2=Nc3ccccc3Oc3ccc(Cl)cc32)CC1`, the “activity, negative = cytotoxicity” value was 1.35% [at 42.5 µM].
As for `O=C1CCN(c2ccccc2)N1`, the figure is -1.39%.
